High-throughput results as filed in PubChem.
FUS suppressor: rescues growth of FUS-expressing yeast; 0.24% of 390,000 active; S. cerevisiae FUS-expressing, growth rescue, OD600, 24 h; AID 1347120; Potency, µM (doses to about 76.6 µM), usual class: activators;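 further: potency means the concentration at half of the fitted maximal effect; plate controls were DMSO vehicle for no effect and reference control for full effect; nearly all actives have a fitted effect of over 55% in size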
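Compound concentration series was pinned onto galactose-induced FUS-expressing yeast seeded at OD 0.005. Plates sat 24hr at 30C; absorbance at 600 nm gave growth. DMSO served as background control.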
Giardia killer: Giardia lamblia killing. 0.15% of 340,000 active. Giardia lamblia trophozoite viability. AID 540267. activity change, % at 7.66 µM, hits read low; in the data active means activity change below about -80%; inconclusive means between about -30% and that limit;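 further: parasites exposed to compound for two days anaerobically before the ATP read; on the % scale 0 is the no-effect control and ±100 the full control effect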
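Trophozoites 100 cells/well + cpd; 48 hrs, 37 deg C, anaerobic. ATPLite 1-Step added, 15-30 min RT, luminescence read (ATP-based viability).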
ELG1 repair inh: ELG1-dependent DNA repair inhibition; HEK293T ELG1-luciferase reporter, luminescence, 16 h; DNA damage induced by 5-fluorouridine; Potency, µM (series often up to 46.1 µM), for inactives: at the highest dose activity change, negative = inhibition, usual class: inhibitors; 2.3% of 330,000 active; AID 504467; further: potency means the concentration at half of the fitted maximal effect; on the % scale 0 is the no-effect control and ±100 the full control effect; nearly all actives have a fitted effect of over 55% in size
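Step one: seed 2,000 cells per well. Step two: pin-transfer compound or DMSO alongside 5-fluorouridine. Step three: incubate 16 hr, 37 °C, 5% CO2. Step four: add ONE-Glo, wait 30 min, read luminescence.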
TRPV1 PAM: enhances activation of the human vanilloid receptor TRPV1; TRPV1-expressing cells, Fluo-8 calcium influx, capsaicin EC20 potentiation; 0.02% of 320,000 active; potentiation, % at 8.33 µM; AID 540277; in the data active means potentiation above about 80%; inconclusive means between about 30% and that limit; further: 0% is about no effect
Target sequence (Q8NER1 whole entry, looked up): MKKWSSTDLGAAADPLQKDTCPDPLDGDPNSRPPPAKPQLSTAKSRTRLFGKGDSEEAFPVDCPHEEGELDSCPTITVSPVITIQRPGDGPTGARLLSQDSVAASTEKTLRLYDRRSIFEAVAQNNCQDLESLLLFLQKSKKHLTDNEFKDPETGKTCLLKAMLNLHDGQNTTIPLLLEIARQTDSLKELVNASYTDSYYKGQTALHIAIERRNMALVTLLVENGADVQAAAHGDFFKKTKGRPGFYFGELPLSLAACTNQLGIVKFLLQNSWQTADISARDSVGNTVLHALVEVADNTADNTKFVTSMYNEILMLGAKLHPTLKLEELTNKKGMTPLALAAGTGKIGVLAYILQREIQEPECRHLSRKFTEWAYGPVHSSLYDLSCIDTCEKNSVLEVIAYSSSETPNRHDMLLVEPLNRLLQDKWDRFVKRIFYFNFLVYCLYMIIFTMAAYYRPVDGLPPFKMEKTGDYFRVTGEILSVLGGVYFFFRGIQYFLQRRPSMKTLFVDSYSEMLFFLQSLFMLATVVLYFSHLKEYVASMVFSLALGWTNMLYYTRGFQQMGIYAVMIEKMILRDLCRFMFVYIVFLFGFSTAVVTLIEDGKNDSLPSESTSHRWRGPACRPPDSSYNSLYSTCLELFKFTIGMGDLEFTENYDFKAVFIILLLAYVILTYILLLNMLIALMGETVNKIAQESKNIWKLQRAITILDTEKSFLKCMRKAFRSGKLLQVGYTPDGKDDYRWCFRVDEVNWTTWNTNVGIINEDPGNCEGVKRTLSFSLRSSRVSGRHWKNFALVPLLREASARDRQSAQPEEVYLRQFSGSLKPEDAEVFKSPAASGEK
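Fluo-8 calcium influx in TRPV1-expressing cells, kinetic read (ex 480/em 520 nm). Compound added and read 3 min for agonist activity, followed by capsaicin at EC20 final and 2 min further read for enhancement.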
TRPV1 agonist: human TRPV1 agonism | 0.19% of 320,000 active | AID 540275 | activation, % at 8.33 µM | TRPV1-expressing cells, Fluo-8 calcium influx, agonist mode | Q8NER1; in the data active means activation above about 80%; inconclusive means between about 30% and that limit; further: 0% is about no effect
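TRPV1-expressing cells were cultured overnight at 35.5C and loaded with Fluo-8 calcium dye for 40 to 90 min at room temperature. After a 10 s baseline, compound was added and calcium influx was read kinetically for 3 min (ex 480/em 520 nm).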
* marks the source's active call; other numbers are inactive results. In the library only some 2.3% were active in any assay of this set; here they are far more common. Unless noted, the call rests on the fitted dose curve; in most records, active means well fitted curve in the direction sought with a large enough effect; inconclusive means small, poorly fitted or top-dose-only effect, or another doubt; inactive means no such curve, though single readings can be large; an effect the other way counts as inactive or inconclusive.

What do the screens show for `CCCC(=O)N1c2ccccc2-c2nnc(SC)nc2OC1c1sccc1C` (stereo not drawn)?
FUS suppressor: inactive

How did COc1ccc(COCC(O)CN2CCC(CN3C(=O)c4cccc5cccc(c45)C3=O)CC2)cc1OC (stereo not drawn) do in these assays?
FUS suppressor: inactive; Giardia killer: -14; ELG1 repair inh: inconclusive; TRPV1 PAM: 5; TRPV1 agonist: 1

Results for COc1cccc(-n2c(=O)c3sc4ccccc4c3n(CC(=O)Nc3ccccc3OC)c2=O)c1 ?
FUS suppressor: inactive

Results for CC(C)C(=O)N1CCN(c2ccccc2NC(=O)c2ccc([N+](=O)[O-])o2)CC1 ?
FUS suppressor: inactive; Giardia killer: -89*; ELG1 repair inh: inconclusive; TRPV1 PAM: 3; TRPV1 agonist: -2

What do the screens show for `CC(C)Cn1c(N)c(C(=O)NCC2CCCO2)c2nc3ccccc3nc21` (stereo not drawn)?
FUS suppressor: inconclusive; Giardia killer: -4; ELG1 repair inh: 8.9µM*; TRPV1 PAM: -10; TRPV1 agonist: 24

Results for CN(Cc1ccccc1)Cc1nc2c(c(=O)n(C)c(=O)n2C)n1Cc1ccc(F)cc1 ?
FUS suppressor: inactive; Giardia killer: 6; ELG1 repair inh: 18µM*; TRPV1 PAM: -10; TRPV1 agonist: 17

Results for CCOC(=O)c1c(NC(=O)CSc2nc3cc(Cl)ccc3c(=O)n2Cc2ccco2)sc(C(=O)N(C)C)c1C ?
FUS suppressor: inactive; Giardia killer: 5; ELG1 repair inh: 3.3µM*; TRPV1 PAM: 4; TRPV1 agonist: 0

Results for N#C/C(=C\c1ccc(-c2ccc([N+](=O)[O-])cc2)o1)C(=O)Nc1nc(-c2cccs2)cs1 ?
FUS suppressor: inactive; Giardia killer: -4; ELG1 repair inh: -11%; TRPV1 PAM: -15; TRPV1 agonist: -2

Results for CCCCN(c1ccccc1)c1ncnc(N)c1[N+](=O)[O-] ?
FUS suppressor: inactive; Giardia killer: 1; ELG1 repair inh: 2.6µM*; TRPV1 PAM: 7; TRPV1 agonist: -5

How did Cc1cc(C)cc(N2C(=O)CC(c3ccc(C(F)(F)F)cc3)C3=C2COC3=O)c1 (stereo not drawn) do in these assays?
FUS suppressor: inactive

What do the screens show for `CCCCNC(=S)N(Cc1ccco1)Cc1cc2cc3c(cc2[nH]c1=O)OCCO3`?
Giardia killer: -12; ELG1 repair inh: 15µM*; TRPV1 PAM: 1; TRPV1 agonist: 20

What do the screens show for `C[C@H](CO)N1C[C@H](C)[C@@H](CN(C)S(=O)(=O)c2cccs2)Oc2ccc(NS(=O)(=O)c3ccccc3)cc2C1=O`?
FUS suppressor: inactive; Giardia killer: -12; ELG1 repair inh: 9.2µM*

How did Cc1cc(=O)[nH]c(N/N=C/c2cc(C)n(-c3ccccc3)c2C)n1 do in these assays?
FUS suppressor: 32µM*; Giardia killer: 6; ELG1 repair inh: inconclusive; TRPV1 PAM: 0; TRPV1 agonist: 0

What do the screens show for `COc1ccc(/C(C)=N/NC(=O)c2ccncc2)cc1[N+](=O)[O-]`?
FUS suppressor: inactive; Giardia killer: -14; ELG1 repair inh: 1%; TRPV1 PAM: -6; TRPV1 agonist: -3

How did CCOCCCNC(=O)c1cn(C)c2ccc(S(=O)(=O)N3CCCCC3)cc2c1=O do in these assays?
FUS suppressor: inactive; Giardia killer: -18; ELG1 repair inh: -4%; TRPV1 PAM: 3; TRPV1 agonist: 2

How did COc1cc(OC)c(C2C=CC(=O)CC2)c(OC)c1 (stereo not drawn) do in these assays?
FUS suppressor: inactive

What do the screens show for `COc1cc(NC(=O)CCn2nc(C)c(S(=O)(=O)N3CCCCC3)c2C)cc(OC)c1OC`?
FUS suppressor: inactive

How did Cc1cccc2c1-c1sc(C(=O)Nc3ccccc3N3CCN(C)CC3)cc1CO2 do in these assays?
FUS suppressor: inactive; Giardia killer: 6; ELG1 repair inh: 21µM*; TRPV1 PAM: 24; TRPV1 agonist: 10

What do the screens show for `Cc1ccc(S(=O)(=O)N(C)C)cc1NC(=O)c1c(-c2c(F)cccc2Cl)noc1C`?
FUS suppressor: inactive; Giardia killer: -11; ELG1 repair inh: 26µM*; TRPV1 PAM: 1; TRPV1 agonist: 0

Results for COc1ccc(COc2cc(-c3cccc(OC)c3)nc3ccc(NC(=O)c4ccc(Cl)cc4)cc23)cc1 ?
FUS suppressor: inactive; Giardia killer: 3; ELG1 repair inh: inconclusive; TRPV1 PAM: 5; TRPV1 agonist: 1
